This passage reports inhibition results from ChEMBL document CHEMBL1961873, “Compounds: GSK PKIS; Assays: Nanosyn kinase panel” (2012).

Values joined by “and” are separate entries in the source; they are usually repeats but may differ in a detail not shown here. Identical values can stand only once.

Assay [1] has as its target High affinity nerve growth factor receptor (Homo sapiens) (UniProt P04629). The following applies: at 1 µM.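 Also: each value is the mean percent inhibition of TRKA.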
In assay [2] the target is BDNF/NT-3 growth factors receptor (Homo sapiens) (UniProt Q16620). The following applies: at 0.1 µM.
For assay [3] the target is unchanged. The following applies: at 1 µM.
Assay [4] deals with NT-3 growth factor receptor (Homo sapiens) (UniProt Q16288). The settings on record: at 0.1 µM.
The target is the same in assay [5]. The following applies: at 1 µM.
Assay [6] addresses T1, Tyrosine-protein kinase TXK (Homo sapiens) (UniProt P42681).
T1 sequence (whole entry): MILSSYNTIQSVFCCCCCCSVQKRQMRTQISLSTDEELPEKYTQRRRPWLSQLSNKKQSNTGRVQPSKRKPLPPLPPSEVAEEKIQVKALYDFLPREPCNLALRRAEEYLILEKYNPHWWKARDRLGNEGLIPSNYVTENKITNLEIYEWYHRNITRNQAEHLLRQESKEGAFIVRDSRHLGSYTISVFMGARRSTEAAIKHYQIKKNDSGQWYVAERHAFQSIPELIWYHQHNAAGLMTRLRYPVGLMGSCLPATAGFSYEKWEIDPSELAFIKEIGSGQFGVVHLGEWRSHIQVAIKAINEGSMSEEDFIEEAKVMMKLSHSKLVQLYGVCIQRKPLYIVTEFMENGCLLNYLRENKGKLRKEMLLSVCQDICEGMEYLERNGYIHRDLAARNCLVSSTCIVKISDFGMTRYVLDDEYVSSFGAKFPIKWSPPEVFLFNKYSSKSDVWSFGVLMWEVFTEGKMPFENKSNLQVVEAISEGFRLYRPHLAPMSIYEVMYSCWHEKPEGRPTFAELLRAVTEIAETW
The settings on record: at 0.1 µM.

The target of assay [7] is T1, Tyrosine-protein kinase TXK (Homo sapiens). The following applies: at 1 µM.
Assay [8] deals with Non-receptor tyrosine-protein kinase TYK2 (Homo sapiens) (UniProt P29597). The settings on record: at 0.1 µM.
Assay [9] concerns the target T2, Dual specificity protein kinase TTK (Homo sapiens) (UniProt P33981).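 Also: reported figures are mean TTK inhibition at 1 µM.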
T2 sequence (whole entry): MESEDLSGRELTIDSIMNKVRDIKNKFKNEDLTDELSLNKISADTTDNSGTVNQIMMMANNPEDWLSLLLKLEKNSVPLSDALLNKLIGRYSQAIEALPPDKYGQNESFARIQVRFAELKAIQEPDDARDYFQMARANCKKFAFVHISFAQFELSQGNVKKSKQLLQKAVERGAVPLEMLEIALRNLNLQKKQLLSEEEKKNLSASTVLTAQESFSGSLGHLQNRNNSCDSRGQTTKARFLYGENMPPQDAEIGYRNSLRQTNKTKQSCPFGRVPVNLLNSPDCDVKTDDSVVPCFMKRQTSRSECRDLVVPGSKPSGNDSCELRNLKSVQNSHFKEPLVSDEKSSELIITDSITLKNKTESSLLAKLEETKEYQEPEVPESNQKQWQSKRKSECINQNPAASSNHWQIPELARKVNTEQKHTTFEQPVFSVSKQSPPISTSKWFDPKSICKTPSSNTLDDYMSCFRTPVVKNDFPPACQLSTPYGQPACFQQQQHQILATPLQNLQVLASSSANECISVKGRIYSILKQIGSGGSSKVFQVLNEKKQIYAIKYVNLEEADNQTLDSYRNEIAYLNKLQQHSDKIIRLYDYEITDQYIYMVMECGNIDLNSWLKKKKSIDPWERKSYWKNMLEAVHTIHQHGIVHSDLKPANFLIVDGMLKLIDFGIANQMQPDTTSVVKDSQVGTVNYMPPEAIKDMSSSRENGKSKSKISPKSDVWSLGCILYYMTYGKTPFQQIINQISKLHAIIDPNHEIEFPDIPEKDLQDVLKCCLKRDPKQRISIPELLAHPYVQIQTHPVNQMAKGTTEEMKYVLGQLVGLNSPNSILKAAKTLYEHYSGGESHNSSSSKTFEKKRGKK
The settings on record: at 1 µM.

Assay [10] addresses T3, Aurora kinase A (Homo sapiens) (UniProt O14965).
T3 sequence (whole entry): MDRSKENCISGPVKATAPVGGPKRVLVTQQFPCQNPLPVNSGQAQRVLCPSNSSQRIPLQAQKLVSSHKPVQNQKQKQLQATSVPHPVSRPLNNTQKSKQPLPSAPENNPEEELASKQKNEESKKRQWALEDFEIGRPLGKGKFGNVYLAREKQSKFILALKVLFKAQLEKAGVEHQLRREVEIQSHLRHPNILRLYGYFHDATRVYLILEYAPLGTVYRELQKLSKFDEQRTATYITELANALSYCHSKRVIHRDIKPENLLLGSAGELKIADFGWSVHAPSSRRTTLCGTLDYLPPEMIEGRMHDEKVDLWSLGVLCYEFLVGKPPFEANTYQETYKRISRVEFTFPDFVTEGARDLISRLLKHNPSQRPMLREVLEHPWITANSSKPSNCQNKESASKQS
The following applies: at 0.1 µM.

Sequence of Non-receptor tyrosine-protein kinase TYK2 (Homo sapiens) (P29597 whole entry): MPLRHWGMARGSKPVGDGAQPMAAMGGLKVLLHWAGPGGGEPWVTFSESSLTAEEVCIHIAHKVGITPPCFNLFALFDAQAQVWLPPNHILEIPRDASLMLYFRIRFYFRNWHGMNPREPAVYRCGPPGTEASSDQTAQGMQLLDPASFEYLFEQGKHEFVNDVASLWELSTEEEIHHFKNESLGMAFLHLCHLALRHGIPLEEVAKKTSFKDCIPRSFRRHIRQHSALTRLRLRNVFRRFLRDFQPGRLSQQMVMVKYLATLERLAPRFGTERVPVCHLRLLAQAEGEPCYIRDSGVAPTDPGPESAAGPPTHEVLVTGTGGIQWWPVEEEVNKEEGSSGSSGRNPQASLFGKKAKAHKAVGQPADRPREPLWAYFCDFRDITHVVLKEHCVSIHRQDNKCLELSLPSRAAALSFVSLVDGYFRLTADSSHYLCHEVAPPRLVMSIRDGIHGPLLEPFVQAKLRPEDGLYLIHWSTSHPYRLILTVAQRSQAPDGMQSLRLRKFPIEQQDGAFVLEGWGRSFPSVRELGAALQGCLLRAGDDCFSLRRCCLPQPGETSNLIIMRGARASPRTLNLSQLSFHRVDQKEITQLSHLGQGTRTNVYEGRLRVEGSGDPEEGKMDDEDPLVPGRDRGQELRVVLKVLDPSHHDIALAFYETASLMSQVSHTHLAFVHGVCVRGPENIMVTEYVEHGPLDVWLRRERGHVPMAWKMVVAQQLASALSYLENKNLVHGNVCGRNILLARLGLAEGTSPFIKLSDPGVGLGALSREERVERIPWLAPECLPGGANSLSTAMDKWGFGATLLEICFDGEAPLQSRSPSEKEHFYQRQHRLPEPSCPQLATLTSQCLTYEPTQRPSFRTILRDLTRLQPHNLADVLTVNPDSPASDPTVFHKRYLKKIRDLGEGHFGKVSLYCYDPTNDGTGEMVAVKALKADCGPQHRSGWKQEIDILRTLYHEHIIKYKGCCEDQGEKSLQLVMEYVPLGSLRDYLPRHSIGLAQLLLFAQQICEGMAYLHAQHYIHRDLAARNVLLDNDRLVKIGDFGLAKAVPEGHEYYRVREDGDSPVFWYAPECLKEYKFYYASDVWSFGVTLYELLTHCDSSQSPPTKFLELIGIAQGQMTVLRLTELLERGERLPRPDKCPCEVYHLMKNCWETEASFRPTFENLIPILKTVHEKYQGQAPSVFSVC
Sequence of BDNF/NT-3 growth factors receptor (Homo sapiens) (Q16620 32-822 limits assumed): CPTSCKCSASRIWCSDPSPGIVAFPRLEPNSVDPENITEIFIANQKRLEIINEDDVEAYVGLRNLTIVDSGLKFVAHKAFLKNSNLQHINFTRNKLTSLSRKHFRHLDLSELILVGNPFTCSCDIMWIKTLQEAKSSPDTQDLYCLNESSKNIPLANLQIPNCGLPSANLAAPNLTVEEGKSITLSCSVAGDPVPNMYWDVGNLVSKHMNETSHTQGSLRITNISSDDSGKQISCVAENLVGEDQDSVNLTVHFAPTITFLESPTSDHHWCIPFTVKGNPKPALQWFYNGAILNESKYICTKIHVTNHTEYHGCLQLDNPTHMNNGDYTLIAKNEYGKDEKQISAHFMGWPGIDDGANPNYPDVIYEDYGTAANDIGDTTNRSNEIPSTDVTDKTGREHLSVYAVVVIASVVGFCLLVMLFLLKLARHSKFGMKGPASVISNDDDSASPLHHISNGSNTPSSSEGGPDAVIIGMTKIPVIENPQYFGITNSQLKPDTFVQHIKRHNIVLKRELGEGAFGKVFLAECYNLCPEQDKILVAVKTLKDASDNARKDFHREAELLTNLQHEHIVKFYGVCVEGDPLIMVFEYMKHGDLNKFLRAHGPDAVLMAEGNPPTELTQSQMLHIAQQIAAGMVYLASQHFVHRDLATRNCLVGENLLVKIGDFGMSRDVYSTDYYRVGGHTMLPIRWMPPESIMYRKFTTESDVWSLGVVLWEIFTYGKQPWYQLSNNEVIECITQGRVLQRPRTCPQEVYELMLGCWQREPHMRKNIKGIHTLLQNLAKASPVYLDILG
Sequence of NT-3 growth factor receptor (Homo sapiens) (Q16288 32-839 limits assumed): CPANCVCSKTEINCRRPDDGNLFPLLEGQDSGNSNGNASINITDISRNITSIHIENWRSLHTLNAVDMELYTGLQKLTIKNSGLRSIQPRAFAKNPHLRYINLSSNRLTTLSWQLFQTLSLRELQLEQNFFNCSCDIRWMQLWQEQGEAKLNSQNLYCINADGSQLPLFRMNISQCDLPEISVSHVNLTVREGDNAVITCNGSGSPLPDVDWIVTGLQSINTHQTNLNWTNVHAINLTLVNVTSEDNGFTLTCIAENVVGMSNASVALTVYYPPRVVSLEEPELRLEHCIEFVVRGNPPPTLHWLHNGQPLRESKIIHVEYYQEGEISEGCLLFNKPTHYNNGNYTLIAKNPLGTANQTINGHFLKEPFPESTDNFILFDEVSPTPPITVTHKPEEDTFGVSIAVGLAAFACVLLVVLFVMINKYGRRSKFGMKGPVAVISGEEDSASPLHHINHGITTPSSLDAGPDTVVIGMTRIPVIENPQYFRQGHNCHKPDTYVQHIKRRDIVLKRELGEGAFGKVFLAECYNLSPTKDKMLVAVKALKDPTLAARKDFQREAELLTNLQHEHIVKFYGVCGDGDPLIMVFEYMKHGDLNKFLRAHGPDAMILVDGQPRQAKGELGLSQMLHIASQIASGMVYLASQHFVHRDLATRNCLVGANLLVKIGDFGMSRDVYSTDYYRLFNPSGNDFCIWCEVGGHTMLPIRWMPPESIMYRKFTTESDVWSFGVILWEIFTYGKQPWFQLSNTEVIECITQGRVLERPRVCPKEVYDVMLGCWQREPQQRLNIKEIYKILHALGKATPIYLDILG
Sequence of High affinity nerve growth factor receptor (Homo sapiens) (P04629 33-796 limits assumed): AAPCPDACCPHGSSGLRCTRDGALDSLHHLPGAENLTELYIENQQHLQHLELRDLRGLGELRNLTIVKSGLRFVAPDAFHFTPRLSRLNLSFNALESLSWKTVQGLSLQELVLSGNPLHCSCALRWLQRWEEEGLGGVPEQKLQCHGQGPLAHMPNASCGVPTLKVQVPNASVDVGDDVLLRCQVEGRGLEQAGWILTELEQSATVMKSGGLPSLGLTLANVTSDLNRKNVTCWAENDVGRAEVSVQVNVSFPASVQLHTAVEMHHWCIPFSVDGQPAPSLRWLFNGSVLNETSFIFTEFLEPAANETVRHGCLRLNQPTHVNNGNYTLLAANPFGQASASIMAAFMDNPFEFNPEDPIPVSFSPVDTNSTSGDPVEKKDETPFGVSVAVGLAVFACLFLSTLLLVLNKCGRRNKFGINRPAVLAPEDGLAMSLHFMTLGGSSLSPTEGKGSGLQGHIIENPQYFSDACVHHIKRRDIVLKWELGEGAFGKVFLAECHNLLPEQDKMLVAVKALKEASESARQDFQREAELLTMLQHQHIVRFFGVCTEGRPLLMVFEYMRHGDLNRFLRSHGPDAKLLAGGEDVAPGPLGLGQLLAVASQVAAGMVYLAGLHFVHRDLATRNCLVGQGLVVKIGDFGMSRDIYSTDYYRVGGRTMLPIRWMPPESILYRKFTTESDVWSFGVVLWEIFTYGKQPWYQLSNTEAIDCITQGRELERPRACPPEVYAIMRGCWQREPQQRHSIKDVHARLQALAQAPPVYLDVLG

A word on the inhibition: it is the drop in the measured response relative to a control, in per cent. Regarding `COc1c(C(N)=O)cc(-c2ccc(Cl)cc2)cc1-c1ccc(S(N)(=O)=O)cc1`, the inhibition came out at 4.22% in assay [1]; 2.88% in assay [2]; 3.12% in assay [3]; 2.54% in assay [4]; 2.2% in [5]; 9.73% in assay [6]. Besides, the inhibition in assay [7] was 4.4%; in [8], -0.68%; in [9], 12.9%; in [10], 2.86%.
For the compound `CN1CCN(Cc2ccc(-c3cc4ncnc(Nc5ccc(OCc6cccc(F)c6)c(Cl)c5)c4s3)o2)CC1`, the inhibition in assay [1] is 3.16% and 2.15%; in [2] it was 3.04% and 3.64%; in assay [3], 2.54% and 4.97%; in [4], 2.27% and 4.29%; in assay [5], 3.84% and 5.78%; in assay [6] it was -1.05% and 3.1%. Besides, the inhibition in assay [7] was 5.76% and 4.28%; in [8], -2.41% and -3.9%; in assay [9], 8.37% and 11.4%; in assay [10], 1.75% and 2.97%.
With `N#Cc1ccc2c(-c3ccnc(NC4CC4)n3)c(-c3ccc(F)cc3)nn2c1`, the inhibition was -2.02% in [1]; 0.12% in [2]; 0.68% in assay [3]; -1.35% in assay [4]; -1.48% in assay [5]; 0.94% in assay [6]. For the same compound, the inhibition turned out to be 12.3% in assay [7], 0.53% in assay [8], 3.53% in assay [9] and 0.84% in assay [10].
For the compound `CNC(=O)c1ncccc1Nc1nc(Nc2cc3c(cc2OC)CCCN3C(=O)CN(C)C)nc2[nH]ccc12`, the inhibition in assay [1] turned out to be 6.12%; in assay [2], 3.17%; in [3], 5.34%; in [4] it was 2.2%; in assay [5], 5.36%; in assay [6], 3.73%. In addition, the inhibition was 1.5% in assay [7], -3.3% in assay [8], 35.2% in [9] and 2.64% in assay [10].
Consider `COc1ccc2ncn(-c3cc(O[C@H](C)c4ccccc4C(F)(F)F)c(C(N)=O)s3)c2c1`, for which the inhibition was 2.53% in assay [1]; -0.31% in assay [2]; 4.65% in assay [3]; 0.4% in [4]; 5.65% in assay [5]; 1.46% in assay [6]. The inhibition in assay [7] is 2.56%; in assay [8] it was 0.28%; in assay [9], 5.58%; in [10] it was -0.03%.
As for `CC1=C(C(=O)Nc2ccc3[nH]ncc3c2)C(c2ccc(F)cc2)N=C(c2ccc(C(F)(F)F)nc2)N1` (stereo not given), the inhibition was found to be 4.07% in assay [1]; 1.02% in assay [2]; 1.46% in assay [3]; 2.88% in assay [4]; 3.8% in assay [5]; 3.02% in assay [6]. Also, the inhibition in assay [7] was 4.16%; in [8] it was -0.65%; in [9] it was -4.56%; in assay [10], 4.97%.
As to `FC(F)(F)CNc1nccc(-c2cnn3ncccc23)n1`, the inhibition in [1] is 2.2%; in assay [2], 0.64%; in assay [3], -0.08%; in assay [4], 0.73%; in assay [5], 0.22%; in assay [6], -0.11%. Also, the inhibition in assay [7] is 1.8%; in assay [8], -4.86%; in assay [9], 8.83%; in assay [10] it was 2.68%.
For the compound `O=C(Nc1n[nH]c2nnc(-c3cccnc3)cc12)C1CC1`, the inhibition is -0.64% in [1]; -0.74% in assay [2]; 0.57% in [3]; -0.44% in assay [4]; -0.22% in assay [5]; 0.3% in [6]. The inhibition in assay [7] came to 2.21%; in assay [8], 1.8%; in assay [9] it was 2.14%; in assay [10], 0.85%.
Take `Cc1cc(O)cc(C)c1/C=C/c1cncc(C(N)=O)c1`: the inhibition in assay [1] is 1.48%; in [2], 1.71%; in [3], 0.87%; in assay [4], 1.25%; in assay [5], 0.56%; in assay [6], 5.98%. The inhibition is 27.9% in assay [7], -2.57% in assay [8], 2.18% in [9] and 2.32% in assay [10].
Take `CCS(=O)(=O)c1ccc(OC)c(Nc2ncc(-c3cccc(F)c3)o2)c1`: the inhibition in assay [1] turned out to be 42.8%; in assay [2], 10%; in assay [3], 47.2%; in assay [4], 12%; in assay [5], 48.1%; in [6] it was 17.2%. The inhibition in assay [7] is 56%; in assay [8], -0.94%; in assay [9], 8.85%; in [10], 7.01%.
With `NS(=O)(=O)c1cccc(N/C=C2\C(=O)Nc3ccccc32)c1`, the inhibition in assay [1] was 16.2%; in assay [2], 6.02%; in assay [3], 32.9%; in [4], 6.86%; in assay [5] it was 32.3%; in assay [6] it was 4.29%. Moreover, the inhibition in [7] is 6.83%; in assay [8], -2.94%; in [9] it was 21.3%; in [10], 7.85%.
Turning to `CNC(=O)c1cncc(/C=C/c2ccccc2C)c1`, the inhibition was determined as 1.73% in assay [1]; 2.61% in assay [2]; 4.3% in assay [3]; 3.82% in [4]; 5.34% in assay [5]; 6.85% in [6]. The inhibition in assay [7] was 24.5%; in [8] it was -2.79%; in assay [9] it was 11.7%; in assay [10] it was 1.35%.
Take `COc1ccccc1-c1cc(/C=C2\C(=O)Nc3ncc(Br)cc32)cc(Br)c1O`: the inhibition was found to be 61.7% in assay [1]; 38.7% in [2]; 89.2% in [3]; 41.7% in assay [4]; 93.9% in assay [5]; 3.05% in assay [6]. In addition, the inhibition in [7] was 6.65%; in assay [8] it was -5.9%; in assay [9] it was 9.88%; in assay [10], 13.4%.
Regarding `Fc1cccc(COc2ccc(Nc3ncncc3C#Cc3ccccc3)cc2Cl)c1`, the inhibition in [1] is 2.13%; in assay [2] it was 2.56%; in [3] it was 5.8%; in assay [4], 2.81%; in assay [5], 6.63%; in assay [6] it was 1.94%. Also, the inhibition in assay [7] was 3.56%; in [8], -4.7%; in [9] it was 8.47%; in assay [10] it was 2.33%.
As for `c1ccc(-c2n[nH]cc2-c2ccnc(-c3ccc(OCCn4ccnc4)cc3)c2)nc1`, the inhibition was 3.78% in assay [1]; 0.64% in [2]; 4.04% in assay [3]; 0.02% in [4]; 4.91% in assay [5]; 0.7% in assay [6]. Besides, the inhibition in assay [7] came to 4.37%; in assay [8], 1.04%; in assay [9], 10.7%; in assay [10] it was 1.14%.
